Measurements from PubChem BioAssay (EPA / NIEHS).
Results filed as inconclusive are left out. A structure can be active in one record and inactive in another. Activity calls are given as the source filed them. How the source made its calls: active means hit-call score of the fitted dose curve at least 0.9, where 1 is the maximum; inconclusive means response in the unintended direction; inactive means score below 0.9.

Legend:
[1] = target: rat Thyrotropin Releasing Hormone Receptor (TRH), Trhr (gene 25570) (UniProt Q01717); assay: NVS_GPCR_rTRH: NovaScreen (NVS) G Protein-Coupled Receptor Assay for rat Thyrotropin Releasing Hormone Receptor (TRH) (AID 2283329);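 further: hit means lower bound tracer signal versus DMSO baseline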
rat Thyrotropin Releasing Hormone Receptor (TRH), Trhr (gene 25570), sequence (Q01717 whole entry, looked up): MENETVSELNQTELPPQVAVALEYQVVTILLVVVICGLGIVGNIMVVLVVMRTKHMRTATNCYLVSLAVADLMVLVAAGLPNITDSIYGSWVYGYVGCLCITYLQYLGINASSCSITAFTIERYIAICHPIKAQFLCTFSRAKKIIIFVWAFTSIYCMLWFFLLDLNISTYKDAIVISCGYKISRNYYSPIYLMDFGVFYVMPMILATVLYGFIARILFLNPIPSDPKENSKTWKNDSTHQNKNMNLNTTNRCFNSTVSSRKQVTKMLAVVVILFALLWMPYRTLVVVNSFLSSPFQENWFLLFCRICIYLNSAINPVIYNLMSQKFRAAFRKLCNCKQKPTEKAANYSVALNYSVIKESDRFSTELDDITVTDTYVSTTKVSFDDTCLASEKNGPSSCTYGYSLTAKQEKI
How it was run: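 Test compounds are screened at 25 uM in duplicate against radioligand binding in rat forebrain membranes, with active pairs followed up over a concentration range. Detection uses filter-based radiodetection after a 4 h exposure.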

[2] = target: Estrogen receptor (Homo sapiens) (UniProt P03372); assay: OT_ER_ERaERa_1440: Odyssey Thera (OT) 24-hour HEK293T Protein-Complementation Assay for Estrogen Receptor-alpha/-alpha Homodimer (AID 2283349);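 further: hits raise fluorescence above DMSO for agonists and antagonists alike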
Estrogen receptor (Homo sapiens), sequence (P03372 whole entry, looked up, the tested form may be a part): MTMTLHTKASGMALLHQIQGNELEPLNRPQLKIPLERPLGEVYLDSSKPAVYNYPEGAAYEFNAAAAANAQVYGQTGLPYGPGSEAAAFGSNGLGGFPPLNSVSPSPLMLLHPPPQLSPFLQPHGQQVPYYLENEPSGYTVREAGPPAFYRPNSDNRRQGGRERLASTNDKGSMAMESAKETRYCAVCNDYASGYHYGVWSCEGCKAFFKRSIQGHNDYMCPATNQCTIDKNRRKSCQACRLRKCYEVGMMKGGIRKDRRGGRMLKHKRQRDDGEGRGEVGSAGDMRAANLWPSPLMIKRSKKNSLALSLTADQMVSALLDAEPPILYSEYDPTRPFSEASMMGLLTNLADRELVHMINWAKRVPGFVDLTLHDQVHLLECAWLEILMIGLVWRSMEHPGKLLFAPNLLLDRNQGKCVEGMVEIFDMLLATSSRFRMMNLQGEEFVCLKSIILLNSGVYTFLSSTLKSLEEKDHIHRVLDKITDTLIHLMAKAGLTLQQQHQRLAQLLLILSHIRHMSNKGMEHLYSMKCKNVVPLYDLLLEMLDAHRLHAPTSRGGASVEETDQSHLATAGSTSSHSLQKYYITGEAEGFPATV
How it was run: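 Stably transfected HEK293T; ERα LBD homodimer PCA. 24 h dosing, fluorescence intensity read, gain-of-signal vs DMSO.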

[3] = target: T1, Estrogen receptor (Homo sapiens) + Estrogen receptor beta (Homo sapiens) (UniProt P03372+Q92731); assay: OT_ER_ERaERb_1440: Odyssey Thera (OT) 24-hour HEK293T Protein-Complementation Assay for Estrogen Receptor-alpha/-beta Homodimer (AID 2283356);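 further: heteromer of ER alpha and ER beta binding domains; hits raise reporter fluorescence and both agonists and antagonists give an increase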
T1 sequence (P03372 whole entry, looked up, the tested form may be a part): as above
T1 sequence (Q92731 whole entry, looked up, the tested form may be a part): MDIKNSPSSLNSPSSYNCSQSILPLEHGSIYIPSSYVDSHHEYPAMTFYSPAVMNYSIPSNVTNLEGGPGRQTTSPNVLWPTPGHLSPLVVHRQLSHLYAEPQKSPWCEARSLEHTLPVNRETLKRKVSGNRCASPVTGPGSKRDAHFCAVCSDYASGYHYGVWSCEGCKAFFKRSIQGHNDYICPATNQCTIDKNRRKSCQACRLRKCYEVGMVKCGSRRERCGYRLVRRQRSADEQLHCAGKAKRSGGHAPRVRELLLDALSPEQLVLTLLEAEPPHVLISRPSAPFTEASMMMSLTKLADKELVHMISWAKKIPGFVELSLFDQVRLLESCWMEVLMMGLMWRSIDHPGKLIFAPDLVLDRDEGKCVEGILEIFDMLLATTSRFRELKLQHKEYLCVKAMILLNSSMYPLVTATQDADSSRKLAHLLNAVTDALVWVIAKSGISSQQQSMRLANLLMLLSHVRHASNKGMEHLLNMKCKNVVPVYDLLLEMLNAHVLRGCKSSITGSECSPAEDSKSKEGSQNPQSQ
How it was run: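 HEK293T cells stably expressing a PCA pair of ERα LBD (aa 310-547) and ERβ LBD (aa 263-489) were dosed for 24 h. Fluorescence intensity increase versus DMSO vehicle was fitted as gain-of-signal.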

[4] = target: Estrogen receptor beta (Homo sapiens) (UniProt Q92731); assay: OT_ER_ERbERb_0480: Odyssey Thera (OT) 8-hour HEK293T Protein-Complementation Assay for Estrogen Receptor-beta/-beta Homodimer (AID 2283357);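 further: active means signal gain over DMSO baseline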
Estrogen receptor beta (Homo sapiens), sequence (Q92731 whole entry, looked up, the tested form may be a part): as above
How it was run: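 Fluorescence gain from complemented reporter fragments on ER-beta LBD homodimer in HEK293T was quantified against DMSO controls after 8 h treatment, fixation in 4% formaldehyde and Draq5 staining.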

[5] = target: human Opioid Receptor Mu (Opiate Mu), OPRM1 (gene 4988) (UniProt P35372); assay: NVS_GPCR_hOpiate_mu: NovaScreen (NVS) G Protein-Coupled Receptor Assay for human Opioid Receptor Mu (Opiate Mu) (AID 2283290);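 further: hits lower bound tracer signal versus DMSO meaning displacement of the ligand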
How it was run: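 Here, radioligand binding to CHO-extracted receptor was measured after 2.5 h using filter-based scintillation detection. Initial single-concentration screening used 25 uM in duplicate with plate controls; confirmed actives went to concentration-response testing.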

[6] = target: Sodium channel protein type 1 subunit alpha (Rattus norvegicus) (UniProt P04774); assay: NVS_IC_rNaCh_site2: NovaScreen (NVS) Ion Channel Assay for rat Sodium Channel, Site 2 (NaCh) (AID 2283322);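 further: hit means loss of radioligand binding signal relative to DMSO so AC50 marks displacement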
How it was run: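 Initial duplicate single-point testing at 25 uM, followed by concentration-response runs for actives. Binding of radioligand to rat forebrain membranes quantified after 1 h via filter-based radiodetection.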

[7] = target: human Peripheral-type Benzodiazepine Receptor (PBR), TSPO (gene 706) (UniProt P30536); assay: NVS_MP_hPBR: NovaScreen (NVS) Membrane Protein Assay for human Peripheral-type Benzodiazepine Receptor (PBR) (AID 2283331);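 further: hits reduce radioligand binding relative to DMSO baseline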
human Peripheral-type Benzodiazepine Receptor (PBR), TSPO (gene 706), sequence (P30536 whole entry, looked up): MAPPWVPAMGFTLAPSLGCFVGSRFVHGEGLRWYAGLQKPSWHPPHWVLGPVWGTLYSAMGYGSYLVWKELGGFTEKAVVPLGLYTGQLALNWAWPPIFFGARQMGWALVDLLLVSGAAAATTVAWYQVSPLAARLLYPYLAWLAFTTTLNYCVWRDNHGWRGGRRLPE
How it was run: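 Using human colon-derived membranes, this one-endpoint binding test reads radioligand loss by scintillation after 1 h. Screening started at 25 uM in duplicate, with positive and negative controls on every plate, and actives moved to dose series.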

[8] = target: Estrogen receptor (Homo sapiens) (UniProt P03372); assay: NVS_NR_hER: NovaScreen (NVS) Nuclear Receptor Binding Assay for human Estrogen Receptor (ER) (AID 2283348)
How it was run: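 Radiodetection of ligand displacement in a lysate-based, cell-free format using MCF7 extracts, read at 18 hours. Duplicate 25 uM primary testing, then concentration series for actives.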

[9] = target: human Peroxisome Proliferator-activated Receptor alpha (PPARa), PPARA (gene 5465) (UniProt Q07869); assay: NVS_NR_hPPARa: NovaScreen (NVS) Nuclear Receptor Binding Assay for human Peroxisome Proliferator-activated Receptor alpha (PPARa) (AID 2283359);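 further: activity means loss of TR-FRET signal versus DMSO baseline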
human Peroxisome Proliferator-activated Receptor alpha (PPARa), PPARA (gene 5465), sequence (Q07869 whole entry, looked up): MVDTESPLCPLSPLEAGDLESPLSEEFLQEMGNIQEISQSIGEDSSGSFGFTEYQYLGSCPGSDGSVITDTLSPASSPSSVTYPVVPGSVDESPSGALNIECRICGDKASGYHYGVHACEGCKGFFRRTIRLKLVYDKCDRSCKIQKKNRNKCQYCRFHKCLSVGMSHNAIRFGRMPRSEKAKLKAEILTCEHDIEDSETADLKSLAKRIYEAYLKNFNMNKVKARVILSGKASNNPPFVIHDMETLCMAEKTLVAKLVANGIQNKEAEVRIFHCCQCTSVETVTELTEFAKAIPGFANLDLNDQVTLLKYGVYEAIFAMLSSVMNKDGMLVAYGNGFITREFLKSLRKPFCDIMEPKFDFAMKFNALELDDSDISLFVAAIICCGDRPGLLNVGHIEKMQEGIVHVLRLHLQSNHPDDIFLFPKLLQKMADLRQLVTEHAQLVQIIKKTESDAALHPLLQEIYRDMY
How it was run: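 One-hour incubation, cell-free extracted protein, TR-FRET binding readout; signal loss vs DMSO scored. Screen: 25 uM duplicates, confirmatory dose series for actives.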

[10] = target: rat Peripheral-type Benzodiazepine Receptor (PBR), Tspo (gene 24230) (UniProt P16257); assay: NVS_MP_rPBR: NovaScreen (NVS) Membrane Protein Assay for rat Peripheral-type Benzodiazepine Receptor (PBR) (AID 2283335)
rat Peripheral-type Benzodiazepine Receptor (PBR), Tspo (gene 24230), sequence (P16257 whole entry, looked up): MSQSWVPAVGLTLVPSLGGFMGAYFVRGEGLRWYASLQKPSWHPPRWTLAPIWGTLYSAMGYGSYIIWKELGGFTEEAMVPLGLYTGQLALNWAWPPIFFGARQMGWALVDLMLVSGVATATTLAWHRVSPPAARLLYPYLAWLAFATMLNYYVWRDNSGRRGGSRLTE
How it was run: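 Competitive displacement of specific radioligand from rat kidney membrane PBR, read by filtration and scintillation after 1 h. Compounds first tested at 25 uM in duplicate, then in concentration series; signal loss relative to DMSO.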

[11] = target: bovine Estrogen Receptor (ER), ESR1 (gene 407238) (UniProt P49884); assay: NVS_NR_bER: NovaScreen (NVS) Nuclear Receptor Binding Assay for bovine Estrogen Receptor (ER) (AID 2283345);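 further: actives lower the bound radioligand count which means they displace the ER ligand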
bovine Estrogen Receptor (ER), ESR1 (gene 407238), sequence (P49884 whole entry, looked up): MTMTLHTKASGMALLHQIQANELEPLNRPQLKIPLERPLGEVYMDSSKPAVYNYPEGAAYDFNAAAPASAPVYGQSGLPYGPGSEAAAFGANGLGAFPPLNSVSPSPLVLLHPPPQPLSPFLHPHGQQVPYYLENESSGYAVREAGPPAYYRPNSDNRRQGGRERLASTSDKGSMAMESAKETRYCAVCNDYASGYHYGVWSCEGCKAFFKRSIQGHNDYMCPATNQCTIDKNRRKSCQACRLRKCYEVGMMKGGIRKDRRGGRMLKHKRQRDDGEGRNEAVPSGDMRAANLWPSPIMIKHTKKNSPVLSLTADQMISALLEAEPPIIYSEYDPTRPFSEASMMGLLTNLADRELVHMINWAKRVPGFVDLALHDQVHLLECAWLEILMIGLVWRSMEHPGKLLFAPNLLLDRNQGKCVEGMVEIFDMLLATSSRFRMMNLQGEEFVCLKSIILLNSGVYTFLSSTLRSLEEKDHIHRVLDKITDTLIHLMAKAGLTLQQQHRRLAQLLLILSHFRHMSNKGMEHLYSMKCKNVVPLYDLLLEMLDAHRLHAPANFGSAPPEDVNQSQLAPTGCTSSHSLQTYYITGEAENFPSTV
How it was run: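 Bovine uterine membranes; tritiated or iodinated radioligand; competitive displacement; 18 h; scintillation read; DMSO negative control; 25 uM duplicates, then concentration series for actives.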

[12] = target: Estrogen receptor (Homo sapiens) (UniProt P03372); assay: OT_ER_ERaERa_0480: Odyssey Thera (OT) 8-hour HEK293T Protein-Complementation Assay for Estrogen Receptor-alpha/-alpha Homodimer (AID 2283351);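 further: rise in fluorescence from reassembled reporter fragments on ERα LBD homodimer in nucleus or whole cell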
How it was run: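 HEK293T cells stably expressing a PCA pair of ER alpha LBD (residues 310-547) were dosed for 8 hours. The gain in fluorescence intensity, nuclear for agonists and whole-cell for antagonists, was measured by laser scanning cytometry against DMSO vehicle.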

[13] = target: T1, Estrogen receptor (Homo sapiens) + Estrogen receptor beta (Homo sapiens); assay: OT_ER_ERaERb_0480: Odyssey Thera (OT) 8-hour HEK293T Protein-Complementation Assay for Estrogen Receptor-alpha/-beta Heterodimer (AID 2283352)
How it was run: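 HEK293T cells expressing ER-alpha/ER-beta LBD fusions to complementary reporter fragments were dosed with compound for 8 hours. Heterodimer formation was read as increased nuclear (agonist) or nuclear plus cytoplasmic (antagonist) mean fluorescence intensity versus DMSO vehicle.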

[14] = target: Androgen Receptor/SRC-1 Co-activator, AR (gene 367) (UniProt P10275); assay: OT_AR_ARSRC1_0960: Odyssey Thera (OT) 16-hour HEK293T Protein-Complementation Assay for Androgen Receptor/SRC-1 Co-activator (AID 2283353);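 further: actives raise the signal above DMSO so potency reflects increased AR and SRC-1 complex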
How it was run: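 Endpoint is gain-of-signal N/C fluorescence ratio in the 488 nm channel versus DMSO, from at least 400 cells per image, measured 16 h post-dosing. Cells: HEK293T stably carrying split-Venus AR/SRC-1 complementation constructs.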

[15] = target: Androgen Receptor/SRC-1 Co-activator, AR (gene 367) (UniProt P10275); assay: OT_AR_ARSRC1_0480: Odyssey Thera (OT) 8-hour HEK293T Protein-Complementation Assay for Androgen Receptor/SRC-1 Co-activator (AID 2283354);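 further: hits raise the complementation signal above DMSO so AC50 marks enhancers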
How it was run: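 After 8 h dosing, stably expressing HEK293T cells with split-Venus AR/SRC-1 fusions were imaged (488, 635nm). The 488nm N/C ratio per image gave the endpoint, analysed in the positive direction against DMSO.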

[16] = target: chimpanzee Androgen Receptor (AR), AR (gene 747460) (UniProt O97775); assay: NVS_NR_cAR: NovaScreen (NVS) Nuclear Receptor Binding Assay for chimpanzee Androgen Receptor (AR) (AID 2283346);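 further: radioligand displacement from AR measured by scintillation counting in a cell-free assay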
chimpanzee Androgen Receptor (AR), AR (gene 747460), sequence (O97775 whole entry, looked up): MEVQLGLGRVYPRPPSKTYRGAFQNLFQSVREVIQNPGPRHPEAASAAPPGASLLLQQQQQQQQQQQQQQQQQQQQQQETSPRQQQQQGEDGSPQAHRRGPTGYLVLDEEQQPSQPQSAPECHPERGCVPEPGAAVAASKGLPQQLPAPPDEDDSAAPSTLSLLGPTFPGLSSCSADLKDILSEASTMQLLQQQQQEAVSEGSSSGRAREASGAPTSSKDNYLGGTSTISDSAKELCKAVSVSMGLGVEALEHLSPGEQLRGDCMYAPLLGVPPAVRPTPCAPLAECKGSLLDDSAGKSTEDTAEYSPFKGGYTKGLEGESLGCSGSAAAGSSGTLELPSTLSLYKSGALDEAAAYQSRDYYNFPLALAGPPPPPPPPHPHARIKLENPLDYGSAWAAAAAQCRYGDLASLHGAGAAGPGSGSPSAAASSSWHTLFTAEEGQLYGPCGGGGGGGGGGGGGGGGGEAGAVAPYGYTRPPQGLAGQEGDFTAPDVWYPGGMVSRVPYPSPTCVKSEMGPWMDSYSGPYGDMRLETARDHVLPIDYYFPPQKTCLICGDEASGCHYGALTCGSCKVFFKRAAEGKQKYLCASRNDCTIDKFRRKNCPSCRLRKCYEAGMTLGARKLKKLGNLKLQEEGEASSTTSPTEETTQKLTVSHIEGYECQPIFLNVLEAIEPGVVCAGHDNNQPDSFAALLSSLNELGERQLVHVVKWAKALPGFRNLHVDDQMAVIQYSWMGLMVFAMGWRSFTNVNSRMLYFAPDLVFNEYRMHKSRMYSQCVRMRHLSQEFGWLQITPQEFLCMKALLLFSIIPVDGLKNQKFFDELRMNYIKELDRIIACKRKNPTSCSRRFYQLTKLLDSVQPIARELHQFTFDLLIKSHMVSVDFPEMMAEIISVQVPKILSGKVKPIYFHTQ
How it was run: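 Cell-free radioligand displacement using receptor protein extracted from Sf9/Sf21 cells; bound radioligand measured by scintillation counting 72 hours after chemical dosing. Loss of signal versus DMSO baseline indicates binding; primary screen single-concentration in duplicate at 25 uM, actives followed in concentration series.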

[17] = NVS_IC_rCaBTZCHL: NovaScreen (NVS) Ion Channel Assay for Calcium Channel, Type L, Benzothiazepine Site (CaBTZCHL) (AID 2283337)
How it was run: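 Rat cortical membrane preparation incubated 1.5 h with compound and benzothiazepine-site radioligand; loss of filter-bound counts versus DMSO marks displacement. Initial duplicate testing at 25 uM, actives followed up in concentration series.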

[18] = target: rat Mineralocorticoid Receptor (MR), Nr3c2 (gene 25672) (UniProt P22199); assay: NVS_NR_rMR: NovaScreen (NVS) Nuclear Receptor Binding Assay for rat Mineralocorticoid Receptor (MR) (AID 2283355)
How it was run: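 Single-concentration duplicate screen (25 uM) of radioligand binding in adrenalectomized rat brain supernatant; scintillation detection 24 h after dosing. Positive and negative controls ran on each plate, and confirmed actives went to concentration-response.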

PGR (gene 5241) = PGR (gene 5241) (UniProt P06401); assay: NVS_NR_hPR: NovaScreen (NVS) Nuclear Receptor Binding Assay for human Progestron Receptor (PR) (AID 2283360)
How it was run: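 Competitive displacement of a labelled radioligand from T47D-derived receptor protein is measured in a cell-free format. Initial testing uses 25 uM in duplicate, with positive and negative controls on every plate.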

SMILES: NC(=O)N=NC(N)=O
- outcome [1]: inactive
- outcome [2]: inactive
- outcome [3]: inactive
- outcome [4]: inactive

SMILES: CCCCCCCCCCCCCCCC[N+](C)(C)CC
- AC50 [5]: 2.05 µM (active)
- outcome [6]: inactive
- AC50 [7]: 35.8 µM (active)
- outcome [8]: inactive

SMILES: Cc1cc(C)c(C)cc1C
- outcome [1]: inactive
- outcome [2]: inactive
- outcome [9]: inactive

SMILES: O=c1cc(-c2ccccc2)oc2ccccc12
- AC50 [7]: 12.6 µM (active)
- AC50 [10]: 3.68 µM (active)
- outcome [11]: inactive
- outcome [8]: inactive
- outcome [2]: inactive
- outcome [12]: inactive
- outcome [13]: inactive
- outcome [14]: inactive
- outcome [15]: inactive
- AC50 [3]: 57.3 µM (active)
- outcome [4]: inactive

SMILES: c1ccc2c(c1)ccc1cc3c(ccc4ccccc43)cc12
- outcome [1]: inactive
- outcome [16]: inactive
- outcome [2]: inactive

SMILES: CCO[Si](CCCN=C=O)(OCC)OCC
- outcome [17]: inactive

SMILES: Cc1cccc(N)n1
- outcome [11]: inactive
- outcome [8]: inactive

SMILES: CCOC(=O)c1ccccc1C(=C1C=C(Br)C(=O)C(Br)=C1)c1cc(Br)c(O)c(Br)c1
- outcome [11]: inactive

SMILES: O=C(OCC1CCC2OC2C1)C1CCC2OC2C1 (configuration not stated)
- outcome [11]: inactive
- outcome [2]: inactive

SMILES: CC(=O)[C@H]1[C@H](C#N)C[C@H]2[C@@H]3CC=C4C[C@@H](O)CC[C@]4(C)[C@H]3CC[C@@]21C
- outcome [11]: inactive
- outcome [8]: inactive
- outcome [2]: inactive
- outcome [12]: inactive
- outcome [13]: inactive
- outcome [3]: inactive
- outcome [4]: inactive

SMILES: COc1ccc(-c2coc3cc(O)ccc3c2=O)cc1
- outcome [11]: inactive
- AC50 [8]: 7.09 µM (active)

SMILES: CC(C)c1ccc2c(c1)CC[C@H]1[C@](C)(CN)CCC[C@]21C
- outcome [8]: inactive

SMILES: C#CC1(O)CC[C@H]2[C@@H]3CCC4=CCCC[C@@H]4[C@H]3CC[C@@]21C (some centres not stated)
- AC50 [11]: 6.05 µM (active)
- outcome [16]: inactive
- AC50 [8]: 0.258 µM (active)
- outcome [8]: inactive
- outcome [18]: inactive
- AC50 (PGR (gene 5241)): 39.6 µM (active)
